In PubChem BioAssay (EPA / NIEHS):
Several values for one entry are separate records, joined by “and”; a condition that tells them apart may be missing. Equal entries are not always repeated. Results filed as inconclusive are left out. Activity calls are given as the source filed them. The calls were made as follows, unless noted: active = hit-call score of the fitted dose curve at least 0.9, where 1 is the maximum; inactive = score below 0.9.

Biological target: Ratio of Nucleoli Translocation and Cytoplasm, AR (gene 367) (UniProt P10275)
Sequence (P10275 whole entry, looked up): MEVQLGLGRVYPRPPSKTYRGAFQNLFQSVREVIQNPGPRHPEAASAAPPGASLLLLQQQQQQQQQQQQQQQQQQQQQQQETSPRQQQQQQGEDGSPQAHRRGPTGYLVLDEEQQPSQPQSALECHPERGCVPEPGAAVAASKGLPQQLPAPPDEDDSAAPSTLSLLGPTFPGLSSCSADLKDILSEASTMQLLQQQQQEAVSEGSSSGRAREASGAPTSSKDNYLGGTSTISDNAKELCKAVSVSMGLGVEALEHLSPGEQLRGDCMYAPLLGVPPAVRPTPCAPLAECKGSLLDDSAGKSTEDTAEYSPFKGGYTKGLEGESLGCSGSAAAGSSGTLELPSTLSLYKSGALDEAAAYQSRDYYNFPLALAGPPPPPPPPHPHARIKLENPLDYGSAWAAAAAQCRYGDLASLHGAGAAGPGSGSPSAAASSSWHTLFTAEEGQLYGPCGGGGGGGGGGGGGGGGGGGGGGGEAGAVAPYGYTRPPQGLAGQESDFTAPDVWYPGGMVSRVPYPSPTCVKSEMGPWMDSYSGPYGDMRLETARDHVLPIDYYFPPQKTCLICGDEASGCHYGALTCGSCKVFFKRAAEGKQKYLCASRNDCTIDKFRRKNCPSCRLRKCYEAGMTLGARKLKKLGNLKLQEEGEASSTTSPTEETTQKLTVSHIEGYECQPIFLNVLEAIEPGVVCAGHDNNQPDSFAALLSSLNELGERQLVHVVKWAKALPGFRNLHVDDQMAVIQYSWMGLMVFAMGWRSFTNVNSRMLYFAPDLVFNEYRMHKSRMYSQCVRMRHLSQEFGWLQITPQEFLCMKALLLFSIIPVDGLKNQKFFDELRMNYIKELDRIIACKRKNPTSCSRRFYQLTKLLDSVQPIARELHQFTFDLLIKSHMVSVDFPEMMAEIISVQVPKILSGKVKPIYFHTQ
Assay: UPITT_HCI_U2OS_AR_TIF2_Nucleoli_Cytoplasm_Ratio_Agonist: University of Pittsburgh U2OS Androgen Receptor-Transcriptional Intermediary Factor 2 (AR-TIF2) Agonism High Content Imaging Assay for Ratio of Nucleoli Translocation and Cytoplasm (AID 2284000; active = hit-call score of the fitted dose curve at least 0.9, where 1 is the maximum;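 also: hits raise the red nucleolar to cytoplasm ratio above vehicle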)
Summary of the method: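 Human osteosarcoma U2OS line, AR-RFP plus TIF2-GFP; compounds 0.195–50 uM final, 0.5% DMSO. Readout: nucleolar/cytoplasmic RFP ratio by HCI, positive direction vs DMSO baseline.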
For `CCN=C1C=CC(=C(c2ccc(N(CC)CC)cc2)c2ccc(N(CC)CC)cc2)c2ccccc21`, the outcome was “inactive”. With `CCCCCCCCCCCCCC[P+](CCCC)(CCCC)CCCC` the outcome was “inactive”. For `CCCCCCCCCc1ccc(OCCO)cc1`, the AC50 was 75.5 µM (active). With `O=C1C=CC(=O)N1c1ccccc1` the outcome was “inactive”. With `CCCCCCCC/C=C\CCCCCCCC(=O)OCC(O)CO` (stereo not given) the outcome was “inactive”. In the case of `CCN=c1cc2oc3cc(NCC)c(C)cc3c(-c3ccccc3C(=O)OCC)c-2cc1C`, the AC50 is reported as 13.6 µM (active). With `COCCOCCC[Si](C)(O[Si](C)(C)C)O[Si](C)(C)C` the outcome was “inactive”. In the case of `C[C@]12CC[C@H]3C(=CCc4cc(O)ccc43)[C@@H]1CCC2=O`, the outcome is reported as “inactive”. With `Cc1cccc(C)n1` the outcome was “inactive”. For `CC1CCCCC1`, the outcome was “inactive”. With `CCc1ccc(C)nc1` the outcome was “inactive”. In the case of `CCCCCCCCCCCCC[N+](C)(C)Cc1ccccc1`, the outcome is reported as “inactive”. With `F[Si-2](F)(F)(F)(F)F` the outcome was “inactive”.

System: not listed separately
Assay: CCTE_Harrill_HTTr_Viability_MCF7: CCTE's 6-hour Cell Viability Assessment for the High-Throughput Transcriptomics (HTTr) Platform, in MCF-7 cells cultured in DMEM + 10% fetal bovine serum, Harrill Lab (AID 2284010)
Summary of the method: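 PI exclusion, high-content imaging; 8-pt dilution series, 6 h exposure; bidirectional fit vs DMSO (neg. ctrl/baseline); gain of signal = loss of membrane integrity.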
With `Cc1ccc(O)c(-n2nc3ccccc3n2)c1` the outcome was “inactive”. With `CN(N=O)C(=O)N[C@@H]1[C@@H](O)[C@H](O)[C@@H](CO)O[C@@H]1O` the outcome was “inactive”. With `CCN=C1C=CC(=C(c2ccc(N(CC)CC)cc2)c2ccc(N(CC)CC)cc2)c2ccccc21` the outcome was “inactive”. With `CC(=O)CCC(C)C` the outcome was “inactive”. With `CC(C)(C)c1cc(CCC(=O)OCC(COC(=O)CCc2cc(C(C)(C)C)c(O)c(C(C)(C)C)c2)(COC(=O)CCc2cc(C(C)(C)C)c(O)c(C(C)(C)C)c2)COC(=O)CCc2cc(C(C)(C)C)c(O)c(C(C)(C)C)c2)cc(C(C)(C)C)c1O` the outcome was “inactive”. In the case of `CCCCCCCCCc1ccc(OCCO)cc1`, the outcome is reported as “inactive”. With `CCCCC(CC)COC(=O)c1ccc(N(C)C)cc1` (stereo not given) the outcome was “inactive”. For `CCOC(=O)C1CC(=O)C(=C(O)C2CC2)C(=O)C1` (stereo not given), the outcome was “inactive”. For `CSc1ccc(O)cc1C`, the outcome was “inactive”. In the case of `Cc1cnccn1`, the outcome is reported as “inactive”. With `Brc1ccccn1` the outcome was “inactive”. With `Cc1cc(=O)[nH]c(C(C)C)n1` the outcome was “inactive”. In the case of `CCCCCCCCn1sc(Cl)c(Cl)c1=O`, the outcome is reported as “inactive”. For `CCN=c1cc2oc3cc(NCC)c(C)cc3c(-c3ccccc3C(=O)OCC)c-2cc1C`, the AC50 was 214 nM (active) and 159 nM (active). In the case of `O=S(=O)(O)c1ccc(Cl)cc1`, the outcome is reported as “inactive”. With `O=C(c1ccccc1)c1ccc(O)cc1O` the outcome was “inactive”. With `CCCCCCCCCCCCCCCCC` the outcome was “inactive”. With `C[C@]12CC[C@H]3C(=CCc4cc(O)ccc43)[C@@H]1CCC2=O` the outcome was “inactive”. For `CSc1ccc(Cl)cc1`, the outcome was “inactive”. In the case of `Cc1cccc(C)n1`, the outcome is reported as “inactive”. For `CCC(Cc1c(I)cc(I)c(N)c1I)C(=O)O` (stereo not given), the outcome was “inactive”. In the case of `CC1CCCCC1`, the outcome is reported as “inactive”. In the case of `CCCCCCCC/C=C\CCCCCCCC(=O)N(C)CC(=O)O`, the outcome is reported as “inactive”. In the case of `CCc1ccc(C)nc1`, the outcome is reported as “inactive”. In the case of `CCCCCCCCCCCCC[N+](C)(C)Cc1ccccc1`, the outcome is reported as “inactive”. In the case of `CN(C)C(C)(C)CO`, the outcome is reported as “inactive”.

System: not listed separately
Assay: CCTE_Harrill_HTTr_Apoptosis_MCF7: CCTE's 6-hour Apoptosis Assessment for the High-Throughput Transcriptomics (HTTr) Platform, in MCF-7 cells cultured in DMEM + 10% fetal bovine serum, Harrill Lab (AID 2284011)
Summary of the method: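 MCF-7 cells in DMEM + 10% FBS exposed 6 h to chemicals over an eight-point dilution series. Caspase-3/7 activation imaged by high-content CellEvent Green staining; fitted bidirectionally versus DMSO.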
With `Cc1ccc(O)c(-n2nc3ccccc3n2)c1` the outcome was “inactive”. For `CN(N=O)C(=O)N[C@@H]1[C@@H](O)[C@H](O)[C@@H](CO)O[C@@H]1O`, the outcome was “inactive”. In the case of `CCN=C1C=CC(=C(c2ccc(N(CC)CC)cc2)c2ccc(N(CC)CC)cc2)c2ccccc21`, the outcome is reported as “inactive”. For `CC(=O)CCC(C)C`, the outcome was “inactive”. With `CC(C)(C)c1cc(CCC(=O)OCC(COC(=O)CCc2cc(C(C)(C)C)c(O)c(C(C)(C)C)c2)(COC(=O)CCc2cc(C(C)(C)C)c(O)c(C(C)(C)C)c2)COC(=O)CCc2cc(C(C)(C)C)c(O)c(C(C)(C)C)c2)cc(C(C)(C)C)c1O` the outcome was “inactive”. With `CCCCCCCCCc1ccc(OCCO)cc1` the outcome was “inactive”. In the case of `CCCCC(CC)COC(=O)c1ccc(N(C)C)cc1` (stereo not given), the outcome is reported as “inactive”. For `CCOC(=O)C1CC(=O)C(=C(O)C2CC2)C(=O)C1` (stereo not given), the outcome was “inactive”. In the case of `CSc1ccc(O)cc1C`, the outcome is reported as “inactive”. In the case of `Cc1cnccn1`, the outcome is reported as “inactive”. For `Brc1ccccn1`, the outcome was “inactive”. With `Cc1cc(=O)[nH]c(C(C)C)n1` the outcome was “inactive”. In the case of `CCCCCCCCn1sc(Cl)c(Cl)c1=O`, the outcome is reported as “inactive”. With `CCN=c1cc2oc3cc(NCC)c(C)cc3c(-c3ccccc3C(=O)OCC)c-2cc1C` the AC50 was 96.9 nM (active) and 51.2 nM (active). In the case of `O=S(=O)(O)c1ccc(Cl)cc1`, the outcome is reported as “inactive”. With `O=C(c1ccccc1)c1ccc(O)cc1O` the outcome was “inactive”. With `CCCCCCCCCCCCCCCCC` the outcome was “inactive”. In the case of `C[C@]12CC[C@H]3C(=CCc4cc(O)ccc43)[C@@H]1CCC2=O`, the outcome is reported as “inactive”. For `CSc1ccc(Cl)cc1`, the outcome was “inactive”. For `Cc1cccc(C)n1`, the outcome was “inactive”. For `CCC(Cc1c(I)cc(I)c(N)c1I)C(=O)O` (stereo not given), the outcome was “inactive”. With `CC1CCCCC1` the outcome was “inactive”. In the case of `CCCCCCCC/C=C\CCCCCCCC(=O)N(C)CC(=O)O`, the outcome is reported as “inactive”. With `CCc1ccc(C)nc1` the outcome was “inactive”. For `CCCCCCCCCCCCC[N+](C)(C)Cc1ccccc1`, the outcome was “inactive”. For `CN(C)C(C)(C)CO`, the outcome was “inactive”.
